According to PubChem BioAssay (NCATS):
Inconclusive results are not listed. Where a call stands in place of a potency, no number is given. Values without a mark were called inactive. The source made the active and inactive calls. Unless noted, calls follow the shape of the dose curve; as a rule, active = well fitted curve in the direction sought with a large enough effect; inconclusive = small, poorly fitted or top-dose-only effect, or another doubt; inactive = no such curve, though single readings can be large; an effect the other way counts as inactive or inconclusive.

Tests used:
[1] = biological target: Calcium and integrin-binding protein 1 (Homo sapiens) (UniProt Q99828); experiment: Primary qHTS for Identification of Calcium Integrin Binding Protein 1 (CIB1) Competitor (AID 1508620);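 also: GST tagged CIB1 binding a fluorescein labelled alphaIIb integrin peptide tracer; top concentration of the series differs between compounds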
In short: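 Fluorescence polarization competition: CIB1-GST (1 uM final) preincubated with compound 15 min at room temperature, then FITC-labeled alphaIIb peptide (100 nM final) added for another 15 min. Polarization read at Ex 480/Em 540.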

[2] = Primary qHTS for small molecule stabilizers of the endoplasmic reticulum resident proteome: Secreted ER Calcium Modulated Protein (SERCaMP) assay (AID 1508630)
In short: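 The SH-SY5Y reporter protocol was run at 3 concentrations up to 38.3 uM (primary) or 11 concentrations (follow-up): 16 h compound, 100 nM thapsigargin for 4 h, then extracellular luciferase luminescence.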

[3] = biological target: Cytochrome P450 2D6 (Homo sapiens) (UniProt P10635); experiment: Cytochrome P450 family 2 subfamily D member 6 (CYP2D6) small molecule antagonists: luciferase biochemical (cell-free) qHTS assay (AID 1645840; active = well fitted curve in the direction sought with a large enough effect in the repeat runs; an effect the other way counts as inactive or inconclusive; also: nearly all actives have a fitted effect of over 55% in size; also: potency is read from the fitted curve at half-maximal effect)
In short: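 P450-Glo CYP2D6 system: proluciferin substrate converted by enzyme to luciferin, read by luminescence proportional to activity. Enzyme-substrate mix with compound 10 min at room temperature, then NADPH regeneration 1 h before detection reagent.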

Sequence of Cytochrome P450 2D6 (Homo sapiens) (P10635 whole entry, looked up): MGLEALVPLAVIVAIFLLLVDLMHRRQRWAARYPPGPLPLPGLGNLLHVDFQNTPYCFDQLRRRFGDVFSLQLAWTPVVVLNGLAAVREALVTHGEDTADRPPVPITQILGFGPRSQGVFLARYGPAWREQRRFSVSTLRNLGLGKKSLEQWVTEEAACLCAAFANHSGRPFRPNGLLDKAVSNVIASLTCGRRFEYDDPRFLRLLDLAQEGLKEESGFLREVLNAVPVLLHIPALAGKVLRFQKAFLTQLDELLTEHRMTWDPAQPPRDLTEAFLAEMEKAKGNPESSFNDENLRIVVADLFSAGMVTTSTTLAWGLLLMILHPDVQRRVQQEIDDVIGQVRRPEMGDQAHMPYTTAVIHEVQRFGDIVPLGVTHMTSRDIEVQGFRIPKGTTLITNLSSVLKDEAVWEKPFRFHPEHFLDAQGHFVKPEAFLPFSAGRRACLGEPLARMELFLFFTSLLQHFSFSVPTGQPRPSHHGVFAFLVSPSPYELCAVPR
Sequence of Calcium and integrin-binding protein 1 (Homo sapiens) (Q99828 whole entry, looked up): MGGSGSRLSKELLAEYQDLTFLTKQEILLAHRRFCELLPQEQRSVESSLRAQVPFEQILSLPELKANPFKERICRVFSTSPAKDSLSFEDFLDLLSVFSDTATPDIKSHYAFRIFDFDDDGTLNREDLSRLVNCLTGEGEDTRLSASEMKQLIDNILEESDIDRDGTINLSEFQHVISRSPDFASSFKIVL

| SMILES | Potency [1] | Potency [2] | Potency [3] |
| --- | --- | --- | --- |
| CC1(C)CCC(CN2CCN(c3ccc(C(=O)NS(=O)(=O)c4ccc(NCC5CCOCC5)c([N+](=O)[O-])c4)c(Oc4cnc5[nH]ccc5c4)c3)CC2)=C(c2ccc(Cl)cc2)C1 | inactive | inactive | – |
| C[C@]12CC[C@@H]3c4ccc(O)cc4CC[C@H]3[C@H]1C[C@@H](O)[C@H]2O | inactive | inactive | – |
| c1cc(-c2sc(-c3ccncc3)c(-c3ccncc3)c2-c2ccncc2)ccn1 | inactive | inactive | – |
| CCOC(=O)O[C@]1(C(=O)OCCl)CC[C@@H]2[C@H]3CCC4=CC(=O)C=C[C@]4(C)[C@@H]3[C@@H](O)C[C@@]21C | inactive | inactive | – |
| CC=C(C)C(=O)O[C@H]1C(C)=C[C@]23C(=O)[C@@H](C=C(CO)[C@@H](O)[C@]12O)[C@H]1[C@@H](C[C@H]3C)C1(C)C | inactive | inactive | – |
| COCCCCC(=NOCCN)c1ccc(C(F)(F)F)cc1 | inactive | inactive | – |
| CC=CCC=CCCC(=O)[C@H]1O[C@@H]1C(N)=O | inactive | inactive | – |
| Oc1ccc(C2=Cc3ccc(O)cc3OC2)cc1 | inactive | inactive | – |
| O=C(OCC#CCSc1nnc(-c2cccc3ccccc23)o1)c1cc2ccccc2s1 | inactive | inactive | – |
| CNC1CCC(N(Cc2cccc(-c3ccncc3)c2)C(=O)c2sc3c(F)ccc(F)c3c2Cl)CC1 (centres undefined) | inactive | inactive | – |
| CCC(=O)O[C@]1(C(=O)CO)CC[C@H]2[C@@H]3CCC4=CC(=O)CC[C@]4(C)[C@@H]3CC[C@@]21C | inactive | inactive | – |
| c1ccc2c(Cc3c[nH]c4ccccc34)c[nH]c2c1 | inactive | inactive | – |
| Nc1ncnc2ccccc12 | inactive | inactive | – |
| CC(C)(C)C(=O)Oc1ccc2c(c1)nc(NC(=O)c1cccc([N+](=O)[O-])c1)n2CCCO | inactive | inactive | – |
| NC1CCC(Nc2nc(Nc3ccc(C(=O)N4CCCCC4)cc3)c3ncn(-c4cccc(F)c4)c3n2)CC1 (centres undefined) | inactive | inactive | – |
| CC[C@@H]1C=C(C)C[C@H](C)C[C@H](OC)[C@H]2O[C@@](O)(C(=O)C(=O)N3CCCC[C@@H]3C(=O)O[C@H](C(C)=C[C@@H]3CC[C@H](Cl)[C@H](OC)C3)[C@H](C)[C@@H](O)CC1=O)[C@H](C)C[C@H]2OC | inactive | inactive | – |

| SMILES | Potency [1] | Potency [2] | Potency [3] |
| --- | --- | --- | --- |
| C=C1C(=O)OC(CCCCCCCC)C1C(=O)O (centres undefined) | inactive | inactive | – |
| COc1ncc(-c2ccc3nccc(-c4ccnnc4)c3c2)cc1NS(=O)(=O)c1ccc(F)cc1F | inactive | inactive | – |
| Cc1nnc(C(C)C)n1C1C[C@H]2CC[C@@H](C1)N2CC[C@H](NC(=O)C1CCC(F)(F)CC1)c1ccccc1 (some centres undefined) | inactive | inactive | – |
| COc1ccc(-c2oc3c(CC=C(C)C)c(OC4O[C@H](CO)[C@@H](O)[C@H](O)[C@@H]4O)cc(O)c3c(=O)c2OC2O[C@@H](C)[C@H](O)[C@@H](O)[C@@H]2O)cc1 (some centres undefined) | inactive | inactive | – |
| CC(C)(C(=O)NCC(F)(F)C(F)(F)F)C(=O)N[C@@H]1C(=O)Nc2ccccc2-c2ccccc21 | inactive | inactive | – |
| CC(C)(C)NC(=O)Nc1cccc(Nc2ncc(F)c(NC(C)(C)CO)n2)c1 | inactive | inactive | – |
| CC(C)(C)c1cc(C(=O)O)c(NC(=O)Nc2ccc3[nH]ncc3c2)s1 | inactive | inactive | 3.38 µM (active) |
| NC(=O)c1cccc(-c2cc(Nc3ccc(OC(F)(F)F)cc3)ncn2)c1 | inactive | inactive | 26.8 µM (active) |
| Clc1ccc(-c2nc3sccn3c2C=NOCc2ccc(Cl)c(Cl)c2)cc1 | inactive | inactive | inactive |
| COc1ccc2c(Oc3ccc(NC(=O)c4c(C)n(CC(C)(C)O)n(-c5ccccc5)c4=O)nc3)ccnc2c1 | inactive | inactive | inactive |
| Cc1cc(OCCCc2c(C(=O)O)n(Cc3cccnc3)c3c(-c4c(COc5ccc(N6CCN([S+](C)(=O)[O-])CC6)cc5)nn(C)c4C)cccc23)cc(C)c1Cl | – | inactive | – |
| CCCCCNC(=O)N1CCC(CN(Cc2ccc(Cl)cc2)Cc2ccc([N+](=O)[O-])s2)C1 (centres undefined) | inactive | inactive | 2.39 µM (active) |
| O=c1c(-c2ccc(O)cc2)coc2cc(OC3O[C@H](CO)[C@H](O)[C@H](O)[C@H]3O)cc(O)c12 (some centres undefined) | inactive | inactive | 30.1 µM (active) |
| CCOc1ccc(Nc2nc(-c3c(C)nc4ccccn34)cs2)cc1 | inactive | inactive | 15.1 µM (active) |
| O=C1Nc2ccc(Cl)cc2C(C#CC2CC2)(C(F)(F)F)O1 (centres undefined) | inactive | inactive | 16.9 µM (active) |
